Only a sample is shown.
p53 reactivator = qHTS assay for re-activators of p53 using a Luc reporter | Potency, µM (doses to about 92.2 µM), inactives show top-dose activity change, positive = activation, usual class: activators | hit rate 0.063% among 320,000 | H1299 p53-A138V BP100-luciferase reporter, luminescence, 24 h; also: potency is read from the fitted curve at half-maximal effect; % of control where 0% means no effect; nearly all actives have a fitted effect of over 45% in size
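H1299 (p53-null), stable ts p53-A138V + BP100-Luc; 1000 cells/well, Opti-MEM/10% FBS; cpd 4 pt, 1:5; 24 h, 37 deg C, 5% CO2; detection reagent 10 min RT; luminescence.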
PINK1 modulator = A Quantitative High throughput Screen to Identify Chemical Modulators of PINK1 Expression; PINK1 immunofluorescence, high-content cytometry, 24 h; hit rate 0.2% among 410,000; Potency, µM (highest dose often 76.6 µM), without a hit: at the highest dose activation (PINK1 increase), usual class: activators; active = well fitted activation curve with a large enough effect; inconclusive = small, poorly fitted or top-dose-only effect; cell line not stated here; also: potency is read from the fitted curve at half-maximal effect; % of control where 0% means no effect; nearly all actives have a fitted effect of over 65% in size
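Decision-based qHTS: stable cells, 24 h exposure to five compound concentrations, CCCP as control. Fixed cells stained for PINK1 plus nuclear, mitochondrial and cell markers, cytometer read.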
miR-21 act = qHTS Assay for Modulators of miRNAs and/orActivators of miR-21; HeLa miR-21 FLuc reporter, luciferase, 48 h; Potency, µM (doses to about 38.3 µM), for inactives: at the top dose activity change, positive = activation, actives largely listed as activators; 340,000 tested, under 10 active;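 also: % of control where 0% means no effect; miR-21 action dims this reporter so a rising signal means less miR-21 action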
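HeLa miR-21-FLuc reporter line, endogenous miR-21; 2000 cells/well in DMEM/10% FBS; compound titration up to ~40uM final, 48 h, 37 degree Celsius; luciferase detection reagent, 15 min lysis, CCD luminescence.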
uPA generation = qHTS for Inhibitors of Cell Surface uPA Generation | hit rate 0.31% among 330,000 | Potency, µM (doses to about 38.3 µM), for inactives: top-dose activity change, negative = inhibition, actives largely listed as inhibitors | cell surface uPA generation assay, qHTS | AID 540303, 2011; active = well fitted inhibition curve with a large enough effect; inconclusive = small, poorly fitted or top-dose-only effect; inactive = no such curve, though single readings can be large or run the other way; tested in mouse RAW 264.7 cells; also: potency is read from the fitted curve at half-maximal effect; % is scaled to controls: 0 for no effect and ±100 for the full control effect; nearly all actives have a fitted effect of over 55% in size
IL-2 act = qHTS of IL-2 Activators; activation, % (series mostly up to about 46 µM); AID 652025, 2013; hit rate 0.065% among 360,000; IL-2 activation reporter assay, cell-based qHTS; stimulated with anti-CD3/CD4/CD28 beads; in transgenic mouse T cells; in the data active = activation above about 50%; inconclusive = mostly about 30% to 49%; also: 0% is about no effect
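Using fluorescent plate cytometry, EGFP and DsRed are detected in transgenic mouse T cells stimulated 18 h at 37 degrees C with antibody-coated beads after 60 min compound pretreatment.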
Epigenetic derep = Quantitative High-Throughput Screen for Regulators of Epigenetic Control | murine LDR cells, GFP reporter derepression, 30 h | Potency, µM (highest dose often 53.9 µM), for inactives: top-dose GFP activation, hits mostly activators | hit rate 0.2% among 280,000; also: potency is read from the fitted curve at half-maximal effect; % of control where 0% means no effect; nearly all actives have a fitted effect of over 60% in size
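Reporter derepression read as number of fluorescent GFP-positive objects, 20-120 um in size, counted by laser-scanning cytometer. Mouse LDR line with an epigenetically silenced CMV-GFP locus; compound incubation 30 h, 37 C.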
Parental c127i = Parental Cell Counter Screen Assay for Epigenetic Modulators: Hit Validation; hit rate 20% among 60; Potency, µM, for the others: at the highest dose fluorescent cell count, actives largely listed as activators; mouse c127i parental cells, fluorescent cell count, 30 h; shares compounds with Epigenetic derep
HCC4017 tox = HCC4017 Cell Viability Secondary Assay for qHTS Assay for Epigenetic Modulators | shares compounds with Epigenetic derep | hit rate 30% among 45 | HCC4017 NSCLC viability, CellTiter-Glo ATP luminescence, 72 h | Potency, µM (highest dose often 46.1 µM), for the others: at the highest dose activity change, negative = cytotoxicity, hits mostly cytotoxic
H358 viab = H358 Cell Viability Secondary Assay for qHTS Assay for Epigenetic Modulators: Round 2; H358 NSCLC viability, ATP luminescence, 72 h; hit rate 30% among 45; shares compounds with Epigenetic derep; Potency, µM (doses to about 46.1 µM), without a hit: at the highest dose activity change, negative = viability loss, actives largely listed as cytotoxic
Numbers without * were called inactive. Unless noted, calls follow the shape of the dose curve; as a rule, active = well fitted curve in the direction sought with a large enough effect; inconclusive = small, poorly fitted or top-dose-only effect, or another doubt; inactive = no such curve, though single readings can be large; an effect the other way counts as inactive or inconclusive.

`C[C@H]1C[C@@H](C)C(=O)[C@@H]([C@H](O)CC2CC(=O)NC(=O)C2)C1` gave p53 reactivator 19%, PINK1 modulator -1%, miR-21 act inconclusive, uPA generation inconclusive, IL-2 act 0, Epigenetic derep inconclusive and Parental c127i 3%.
For COc1ccccc1N=c1scc(-c2ccc(S(=O)(=O)N3CCCC3)cc2)n1C the results were PINK1 modulator 0%, miR-21 act inconclusive and Epigenetic derep -2%.
For Fc1ccc(C(OCCN2CCN(C/C=C/c3ccccc3)CC2)c2ccc(F)cc2)cc1 the results were Epigenetic derep 0%.
`COc1ccc(OC)c(N2C(=O)NC(=O)/C(=C\c3ccc([N+](=O)[O-])s3)C2=O)c1` gave p53 reactivator -2%, PINK1 modulator 6%, miR-21 act 4%, uPA generation 5%, IL-2 act -4, Epigenetic derep inconclusive, Parental c127i 6%, HCC4017 tox -9% and H358 viab -26%.
`CC(C)C1C(=O)N2CCC[C@H]2[C@]2(O)O[C@](NC(=O)[C@@H]3C=C4c5cccc6[nH]cc(c56)C[C@H]4N(C)C3)(C(C)C)C(=O)N12` (some centres undefined) gave Epigenetic derep 1%.

From PubChem BioAssay
